We go through 40 compounds from PubChem BioAssay (EPA / NIEHS).

Calls of active or inactive are those of the source. How the source made its calls: active means hit-call score of the fitted dose curve at least 0.9, where 1 is the maximum; inactive means score below 0.9.

Read-out in this assay: CD69, CD69 (gene 969)
The assay can be described thus: BSK_SAg_CD69: BioMAP Diversity Plus: SAg Assay for CD69 Biomarker Activity (AID 2283089). The note with it: primary human HUVEC with PBMC; actives raise or lower the signal. As to the method:
BSK_SAg is a cell-based, multiplexed-readout assay that uses umbilical vein endothelium and peripheral blood mononuclear cells, a human vascular primary cell co-culture, with measurements taken at 24 hours after chemical dosing in a 96-well plate.BSK_SAg_CD69 is one of 10 assay component(s) measured or calculated from the BSK_SAg assay. It is designed to make measurements of enzyme-linked immunosorbent assay, a form of binding reporter, as detected with fluorescence intensity signals by Enzyme-linked immunosorbent assay technology.Data from the assay component BSK_SAg_CD69 was analyzed into 1 assay endpoint. This assay endpoint, BSK_SAg_CD69, was analyzed with bidirectional fitting relative to DMSO as the negative control and baseline of activity. Using a type of binding reporter, gain or loss-of-signal activity can be used to understand changes in the signaling as they relate to the gene CD69. Furthermore, this assay endpoint can be referred to as a primary readout, because this assay has produced multiple assay endpoints where this one serves a signaling function. To generalize the intended target to other relatable targets, this assay endpoint is annotated to the cytokine intended target family, where the subfamily is inflammatory factor.
The levels of cell surface (or secreted, indicated by the prefix "s") biomarker endpoints were measured by ELISA. Overt cytotoxicity to cells in confluent adherent cultures (all systems other than the BT system) was assessed by measuring total protein levels using sulforhodamine B (SRB) staining in parallel cultures at the time of biomarker measurements, indicated as SRB endpoints. For proliferation assays for adherent cell types, individual cell types are cultured at sub-confluence and relative cell numbers quantified by SRB staining at time points optimized for each system (48 h: 3C and CASM3C systems; 72 h: BT and HDF3CGF systems; 96 h: SAg system). SRB was performed by staining cells with 0.1% SRB after fixation with 10% TCA and reading wells at 560 nm.Viability and proliferation of PBMC (T cells) was quantified by Alamar Blue reduction for the SAg and BT systems. For PBMC viability (referred to as PBMC Cytotoxicity within the assay endpoint names), cells were plated (75,000/well in a 96-well plate) and then chemical samples added for 1 h before addition of activators, SEB and TSST-1 (20 ng/mL final concentration each). Cells were incubated for 90 h. Then, Alamar Blue (20 uL/well) (Invitrogen, Cat DAL1100) was added for 6 h, and the plates were read with a fluorescence microplate reader at 546/580 nm (excitation/emission). For PBMC proliferation, cells were plated and activated as above but incubated for only 16 h prior to addition of Alamar Blue. Plates were read after 6 h.
Consider `CCSC(=O)N1CCCCCC1`, for which the result was inactive. Same read-out and setting: then `CN=C=S`, with “inactive”; and `O=c1n(Cl)c(=O)n(Cl)c(=O)n1Cl`, with “inactive”. As for `COc1cc(OC)nc(NC(=O)NS(=O)(=O)c2ncccc2OCC(F)(F)F)n1`, the outcome was inactive. With `CCOP(=O)(OCC)Oc1nc(Cl)c(Cl)cc1Cl`, the AC50 is 23.1 µM (active). For `COCc1cnc(C2=NC(C)(C(C)C)C(=O)N2)c(C(=O)O)c1` (stereo not given), the result was inactive.

Turning to `CCCC(=NOCC)C1=C(O)CC(CC(C)SCC)CC1=O` (stereo not given), the outcome was inactive. Still for that read-out and setting: then `COCC(=O)N(c1c(C)cccc1C)C(C)C(=O)OC` (stereo not given), with “inactive”; and `COC(=O)NS(=O)(=O)c1ccc(N)cc1`, with “inactive”. Consider `CO/N=C(/C1=NOCCO1)c1ccccc1Oc1ncnc(Oc2ccccc2Cl)c1F`, for which the AC50 was 9.36 µM (active). As to `CNC(=O)N(C)c1nnc(C(C)(C)C)s1`, the outcome was inactive. For the compound `CC1(C)CON(Cc2ccccc2Cl)C1=O`, the outcome was inactive. As to `CCCCC(C#N)(Cn1cncn1)c1ccc(Cl)cc1` (stereo not given), the result was inactive.

On to `CC(C)C1(C)N=C(c2ncccc2C(=O)O)NC1=O` (stereo not given), for which the outcome was inactive. The same measure, in the same setting: the entry for `CCOc1nc(F)cc2nc(S(=O)(=O)Nc3c(Cl)cccc3Cl)nn12` is “inactive”; for `CC(C)Oc1cccc(NC(=O)c2ccccc2C(F)(F)F)c1` it is “inactive”. On to `CCOC(=O)C(C)OC(=O)c1cc(Oc2ccc(C(F)(F)F)cc2Cl)ccc1[N+](=O)[O-]` (stereo not given), for which the AC50 is 12.8 µM (active). Take `COc1cc(Cl)c(OC)cc1Cl`: the result was inactive.

Regarding `CC(C)NC(=O)N1CC(=O)N(c2cc(Cl)cc(Cl)c2)C1=O`, the result was inactive. As for `Cc1nc(N(C)C)nc(OC(=O)N(C)C)c1C`, the outcome was inactive. Turning to `CC1(C)C(C=C(Cl)Cl)C1C(=O)OC(C#N)c1cccc(Oc2ccccc2)c1` (stereo not given), the outcome was inactive.

`Cc1ccc(N=CN(C)C=Nc2ccc(C)cc2C)c(C)c1`: the AC50 was 31.5 µM (active). In the case of `COC(=O)NC(=S)Nc1ccccc1NC(=S)NC(=O)OC`, the outcome was inactive.

On to `CCNC(=O)NC(=O)C(C#N)=NOC`, for which the outcome was inactive. As to `CCOP(=S)(OCC)Oc1nc(Cl)n(C(C)C)n1`, the outcome was inactive. Still for that read-out and setting: then `N#CN=C1SCCN1Cc1ccc(Cl)nc1`, with “inactive”. Take `COP(=S)(OC)Oc1ccc([N+](=O)[O-])c(C)c1`: the AC50 was 37 µM (active). As for `CC(C)N1C(=O)c2ccccc2NS1(=O)=O`, the outcome was inactive. With `CS(=O)(=O)c1ccc(C(=O)C2C(=O)CCCC2=O)c([N+](=O)[O-])c1`, the outcome was inactive.

Take `CC1(C)C(C(=O)OC(C#N)c2cccc(Oc3ccccc3)c2)C1(C)C` (stereo not given): the AC50 was 12.2 µM (active).

For `O=C1C2CC=CCC2C(=O)N1SC(Cl)(Cl)Cl` (stereo not given), the result was inactive. In the case of `CCCCC(O)(Cn1cncn1)c1ccc(Cl)cc1Cl` (stereo not given), the outcome was inactive. As to `CC(C)N1C(=O)N(c2ccccc2)CSC1=NC(C)(C)C`, the AC50 is 30.3 µM (active). Same read-out and setting: the figure for `N#Cc1c[nH]cc1-c1cccc2c1OC(F)(F)O2` is 24.5 µM (active); for `Cn1c(-c2ccccc2)cc(-c2ccccc2)[n+]1C` it is 2.99 µM (active). In the case of `N#Cc1c(Cl)cccc1Cl`, the result was inactive. Turning to `Cc1c(COC(=O)[C@@H]2[C@H](/C=C(\Cl)C(F)(F)F)C2(C)C)cccc1-c1ccccc1`, the AC50 was 5.92 µM (active). With `CC(C)Nc1nc(Cl)nc(NC(C)C)n1`, the outcome was inactive.

`CCCN(CC)CC1COC2(CCC(C(C)(C)C)CC2)O1` (stereo not given): the outcome was inactive.

`CCN(CC)C(=O)C(C)Oc1cccc2ccccc12` (stereo not given): the outcome was inactive.

Usually AC50 stands for the concentration at which the activity in the assay is half-maximal.
